Source: article PMC7819943, “Rice protein-binding microarrays: a tool to detect cis-acting elements near promoter regions in rice”
Whole data set: some 35,000 sequences, median “fluorescence intensity (a.u.)” near 10,000, cut for the highest 2% near 52,000. Shown is part of a subset that was picked to be rich in the highest values.

These sequences were tested against T1, OsWOX13 (Oryza sativa, UniProt Q5QMM3 1-267) (assay: protein-binding microarray (RPBM); PBS, 2% BSA, 51.3 ng/ul salmon testes DNA, 50 uM zinc acetate, 200 nM TF, 25 C, 1 h; high values mean tight binding). Settings: protein: recombinant; tags: N-terminal polyhistidine and DsRed monomer fusion (pET32a); label: CyDye5-dUTP incorporated in the synthesized complementary strand; 3' TTTTT single-stranded linker to array surface; dsDNA, one strand shown.
T1 sequence: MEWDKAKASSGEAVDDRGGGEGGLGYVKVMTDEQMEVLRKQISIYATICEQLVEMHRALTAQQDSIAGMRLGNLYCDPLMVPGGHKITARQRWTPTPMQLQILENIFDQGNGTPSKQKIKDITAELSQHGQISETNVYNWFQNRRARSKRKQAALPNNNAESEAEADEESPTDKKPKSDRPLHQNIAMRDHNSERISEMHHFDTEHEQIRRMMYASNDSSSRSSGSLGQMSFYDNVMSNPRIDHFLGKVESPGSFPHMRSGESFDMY
Outline: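 A custom Agilent array was converted to double-stranded form by primer extension with Cy5-dUTP and blocked with 2% BSA. Protein at 200 nM in PBS with 2% BSA, salmon testes DNA and 50 µM zinc acetate was applied for 1 h at 25 °C, followed by washing. The proteins were polyhistidine–DsRed N-terminal fusions of transcription factors, expressed in E. coli BL21-CodonPlus and Ni–NTA-purified. The binding signal is per-feature fluorescence intensity (arbitrary units) from an Axon 4000B scanner.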
In the case of “AAATTAAATTGCCCGGATCAATGGCTACAAATACCCCATGCGGAGTCACCTAGTGCAG”, the binding signal is reported as 15200 fluorescence intensity (a.u.). With “TCTTAATTTCTATCAATAATTTAATTTAGCATATAATAACCGGAGTCACCTAGTGCAG” the binding signal was 31300 fluorescence intensity (a.u.). With “CATAATTGCACGATCATTGATTTTGGAACATTCTGAGGCTCGGAGTCACCTAGTGCAG” the binding signal was 57100 fluorescence intensity (a.u.). With “AGCCTAATTAATTCGTCATTAGCATATGTGGGTTATTATACGGAGTCACCTAGTGCAG” the binding signal was 27800 fluorescence intensity (a.u.). With “CAAAATCAATCAATCAATCCAGCCCTGCCCTCCTTTCGGTCGGAGTCACCTAGTGCAG” the binding signal was 57900 fluorescence intensity (a.u.). “GTACATGAATTTTGATTAATTGCTAATTTTACATATGGATCGGAGTCACCTAGTGCAG” was tested, and the binding signal was 26000 fluorescence intensity (a.u.). For “AGATGTTTGAATAATTGATACAATATCAGGAGCGAATATGCGGAGTCACCTAGTGCAG”, the binding signal was 4430 fluorescence intensity (a.u.). With “AGATAATTGTGAAATAATTATATTGCGATTTGATAAAGTACGGAGTCACCTAGTGCAG” the binding signal was 14700 fluorescence intensity (a.u.). “CATGATTAATCAAGTTAATTATTATACACTAAATATTGGACGGAGTCACCTAGTGCAG” was tested, and the binding signal was 59600 fluorescence intensity (a.u.). In the case of “TGTTAATTATGCCCTCGGTCCAATTGTGATATTCTGTTGACGGAGTCACCTAGTGCAG”, the binding signal is reported as 38300 fluorescence intensity (a.u.). With “TATTAAATTGGCTATAGGTGATTTGGAGCTAATAGTTAGCCGGAGTCACCTAGTGCAG” the binding signal was 24000 fluorescence intensity (a.u.). In the case of “AGCTAAATTGATTCGTGCACCCAAGTCAACAAGAAAACGTCGGAGTCACCTAGTGCAG”, the binding signal is reported as 38900 fluorescence intensity (a.u.). For “GAACTAGCTTAATTAAACCACAATTAGAATATATGTAGGACGGAGTCACCTAGTGCAG”, the binding signal was 3750 fluorescence intensity (a.u.). For “ATTAATTGATTGGATTGGTTGTGTGCATTATTTCATCTAACGGAGTCACCTAGTGCAG”, the binding signal was 65200 fluorescence intensity (a.u.). “ATCCGATTAATTAATTTGATTTAATGTAATGTAATTAGGGCGGAGTCACCTAGTGCAG” was tested, and the binding signal was 64600 fluorescence intensity (a.u.). With “TGTAATAATAATTTAATCGATCTTTCAAGGGGCATTCTCGCGGAGTCACCTAGTGCAG” the binding signal was 8040 fluorescence intensity (a.u.). “CCGCGATTACAATTAGCGCCGGATTAACCCTGCAATTAGCCGGAGTCACCTAGTGCAG” was tested, and the binding signal was 20500 fluorescence intensity (a.u.). With “GTTTAATATTTATAATTAATTTTCAAACATCCGATGTGATCGGAGTCACCTAGTGCAG” the binding signal was 19000 fluorescence intensity (a.u.). For “GTCAAGTAACTGAACATTTTAATTGCTGCCGATTATTACCCGGAGTCACCTAGTGCAG”, the binding signal was 13400 fluorescence intensity (a.u.). “TCCAGTGATTAATCTCTTCTCCATCTCTGCCCTGCACCCTCGGAGTCACCTAGTGCAG” was tested, and the binding signal was 21400 fluorescence intensity (a.u.). For “TTGATAATTGGGCACCTATGCCCGACACATAAAACACACTCGGAGTCACCTAGTGCAG”, the binding signal was 22200 fluorescence intensity (a.u.). “GCAGATTAGTTGTGGCAAACATTCTCTTGTGTGCAGCACTCGGAGTCACCTAGTGCAG” was tested, and the binding signal was 3650 fluorescence intensity (a.u.). With “CCTAATTGACAAATGATTTCACCACGTCCCTTTCCATTTTCGGAGTCACCTAGTGCAG” the binding signal was 34200 fluorescence intensity (a.u.). For “TATTAAATTGACTATAGATGATTTGGAGCTAGTAATTGGCCGGAGTCACCTAGTGCAG”, the binding signal was 36800 fluorescence intensity (a.u.). In the case of “GTTTAGGACCTTTGATTTGTTGGTGACAGAACCCAAGGCGCGGAGTCACCTAGTGCAG”, the binding signal is reported as 6360 fluorescence intensity (a.u.). For “TTGCAAAACTGGCTTAATTGATTCCATATTTCCATTCCACCGGAGTCACCTAGTGCAG”, the binding signal was 32200 fluorescence intensity (a.u.). “TTGATTAATTTATTTATAGTTTTGTGAAAGTTTGCGCCGTCGGAGTCACCTAGTGCAG” was tested, and the binding signal was 57900 fluorescence intensity (a.u.). “TAATGTGTGTGTATAATTAATTAAGCAGTGAAGTGAATCGCGGAGTCACCTAGTGCAG” was tested, and the binding signal was 5650 fluorescence intensity (a.u.). With “ACTGTAATTTTAATTATATTATTGTTACACTATAATTGCACGGAGTCACCTAGTGCAG” the binding signal was 41800 fluorescence intensity (a.u.). With “CAAATAATTATTATACTTTGTCATGTCATATAAACTATATCGGAGTCACCTAGTGCAG” the binding signal was 17900 fluorescence intensity (a.u.). With “GACATTAATTAATTTAAATTAACGCTCACTGTTCATCGCCCGGAGTCACCTAGTGCAG” the binding signal was 65500 fluorescence intensity (a.u.). For “GATAAATTACGATAATACCCCTATACGAATTATTATCTCTCGGAGTCACCTAGTGCAG”, the binding signal was 12900 fluorescence intensity (a.u.). “TTATGATTATTTTAGAATTTTCAAAATCATGGAATATAATCGGAGTCACCTAGTGCAG” was tested, and the binding signal was 7490 fluorescence intensity (a.u.). With “ATAGCTAATTTTCGGTATGTTACACCATCCATCTGCCATGCGGAGTCACCTAGTGCAG” the binding signal was 5050 fluorescence intensity (a.u.). In the case of “ATGAGCCTAACCATTTCTAGTGTTACTTACTCCATTTCAGCGGAGTCACCTAGTGCAG”, the binding signal is reported as 64200 fluorescence intensity (a.u.). For “TATAATTGATGTACATCGATGATTAATTCTCTAACAGATCCGGAGTCACCTAGTGCAG”, the binding signal was 62300 fluorescence intensity (a.u.). With “CTTTAGTCTCTGACACTAATTTAGAGTATTAAATATAGACCGGAGTCACCTAGTGCAG” the binding signal was 3810 fluorescence intensity (a.u.). In the case of “ATTAATTAGCTCTAGATTAAGCTAATTGCCATCAATGGCTCGGAGTCACCTAGTGCAG”, the binding signal is reported as 46400 fluorescence intensity (a.u.). In the case of “AATGATTGACAATACTTAGATTTCTTCCCTTAATTACATCCGGAGTCACCTAGTGCAG”, the binding signal is reported as 54400 fluorescence intensity (a.u.). For “TTCCGATTGAGGAATGTTATTCACACAAGCGCAGGAGATGCGGAGTCACCTAGTGCAG”, the binding signal was 4130 fluorescence intensity (a.u.). “ACATGGGAATTTTGGTGGGATGGGGATGGGGATGGGGAATCGGAGTCACCTAGTGCAG” was tested, and the binding signal was 7450 fluorescence intensity (a.u.). “TATGATTGATTGGAGGGATCAATTAATTACTCATTCTCCACGGAGTCACCTAGTGCAG” was tested, and the binding signal was 64700 fluorescence intensity (a.u.). With “GTTGAACTTATTCCAATCAAGGATCACGCATTCACGTTCACGGAGTCACCTAGTGCAG” the binding signal was 14100 fluorescence intensity (a.u.). In the case of “TTTTACTATAACGTTTGATCATTTGTGTTATTTAAATTTTCGGAGTCACCTAGTGCAG”, the binding signal is reported as 4170 fluorescence intensity (a.u.). For “AGCCTAATTACGCCATGATTTGACAATGTGGTGCTACAGTCGGAGTCACCTAGTGCAG”, the binding signal was 58300 fluorescence intensity (a.u.). “TATCATCAATCCGCTAATTAACTGACAACGCATATTGGAGCGGAGTCACCTAGTGCAG” was tested, and the binding signal was 29400 fluorescence intensity (a.u.).
